Test results taken from PubChem BioAssay (EPA / NIEHS).
The source made the active and inactive calls. How the source made its calls: active means hit-call score of the fitted dose curve at least 0.9, where 1 is the maximum; inactive means score below 0.9.

How the values were obtained:
[1] = read-out: Monokine induced gamma interferon (MIG), CXCL9 (gene 4283); experiment: BSK_BE3C_MIG: BioMAP Diversity Plus: BE3C Assay for Monokine induced gamma interferon (MIG) Biomarker Activity (AID 2283035); settings: primary human bronchial epithelial cells; actives raise or lower the signal
In short: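 ELISA quantified MIG after 24 h exposure of primary bronchial epithelial cultures, analysed in both directions relative to DMSO. Cytotoxicity tracked in parallel cultures by sulforhodamine B staining.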

[2] = read-out: Transforming growth factor beta 1 (TGFb1), TGFB1 (gene 7040); experiment: BSK_BE3C_TGFb1: BioMAP Diversity Plus: BE3C Assay for Transforming growth factor beta 1 (TGFb1) Biomarker Activity (AID 2283036); settings: primary human bronchial epithelial cells; actives raise or lower the signal
In short: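 ELISA readout of TGF-b1 from human lung bronchial epithelial primary cells, taken 24 h post-treatment. Gain or loss of signal fitted relative to DMSO baseline, with parallel SRB staining for overt cytotoxicity.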

[3] = read-out: Plasminogen activator inhibitor-1 (PAI1), SERPINE1 (gene 5054); experiment: BSK_BE3C_PAI1: BioMAP Diversity Plus: BE3C Assay for Plasminogen activator inhibitor-1 (PAI1) Biomarker Activity (AID 2283037); settings: primary human bronchial epithelial cells; actives raise or lower the signal
In short: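 PAI-1 was measured by ELISA in human primary bronchial epithelial cultures 24 h after chemical dosing, with cytotoxicity checked by SRB total-protein staining in parallel cultures. Activity was fitted in both directions relative to DMSO.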

[4] = read-out: urokinase plasminogen activator (uPA), PLAU (gene 5328); experiment: BSK_BE3C_uPA: BioMAP Diversity Plus: BE3C Assay for urokinase plasminogen activator (uPA) Biomarker Activity (AID 2283038); settings: primary human bronchial epithelial cells; actives raise or lower the signal
In short: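 Primary human bronchial epithelial cells, uPA measured by ELISA 24 h after dosing. Bidirectional change relative to DMSO; cytotoxicity checked in parallel cultures by sulforhodamine B total-protein staining.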

[5] = read-out: Urokinase-type plasminogen activator receptor (uPAR), PLAUR (gene 5329); experiment: BSK_BE3C_uPAR: BioMAP Diversity Plus: BE3C Assay for Urokinase-type plasminogen activator receptor (uPAR) Biomarker Activity (AID 2283039); settings: primary human bronchial epithelial cells; actives raise or lower the signal
In short: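 uPAR levels were measured by ELISA after 24 h compound treatment of primary human bronchial epithelial cells, fitted in both directions relative to DMSO. Parallel SRB staining served as the cytotoxicity read-out.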

[6] = read-out: Interleukin-6 (IL6), IL6 (gene 3569); experiment: BSK_CASM3C_IL6: BioMAP Diversity Plus: CASM3C Assay for Interleukin-6 (IL6) Biomarker Activity for (AID 2283040); settings: primary human coronary artery smooth muscle cells; actives raise or lower the signal
[7] = read-out: Tissue plasminogen activator (tPA), PLAT (gene 5327); experiment: BSK_BE3C_tPA: BioMAP Diversity Plus: BE3C Assay for Tissue plasminogen activator (tPA) Biomarker Activity (AID 2283041); settings: primary human bronchial epithelial cells; actives raise or lower the signal
In short: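 tPA measured by ELISA 24 h after dosing human primary bronchial epithelial cells (BE3C system). Changes in either direction were fitted against DMSO. Parallel cultures were stained with SRB to flag overt cytotoxicity.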

[8] = read-out: Interleukin-8 (IL8), CXCL8 (gene 3576); experiment: BSK_CASM3C_IL8: BioMAP Diversity Plus: CASM3C Assay for Interleukin-8 (IL8) Biomarker Activity (AID 2283042); settings: primary human coronary artery smooth muscle cells; actives raise or lower the signal;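 further: IL-8 protein level quantified by ELISA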
[9] = read-out: Human Leukocyte Antigen - DR isotype (HLADR), HLA-DRA (gene 3122); experiment: BSK_CASM3C_HLADR: BioMAP Diversity Plus: CASM3C Assay for Human Leukocyte Antigen - DR isotype (HLADR) Biomarker Activity (AID 2283043); settings: primary human coronary artery smooth muscle cells; actives raise or lower the signal;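 further: cell-surface HLA-DR protein level quantified by ELISA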
[10] = read-out: Macrophage colony-stimulating factor (MCSF), CSF1 (gene 1435); experiment: BSK_CASM3C_MCSF: BioMAP Diversity Plus: CASM3C Assay for Macrophage colony-stimulating factor (MCSF) Biomarker Activity (AID 2283044); settings: primary human coronary artery smooth muscle cells; actives raise or lower the signal;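 further: M-CSF protein amount quantified by ELISA after 24 h exposure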
[11] = read-out: Low-density lipoprotein receptor (LDLR), LDLR (gene 3949); experiment: BSK_CASM3C_LDLR: BioMAP Diversity Plus: CASM3C Assay for Low-density lipoprotein receptor (LDLR) Biomarker Activity (AID 2283045); settings: primary human coronary artery smooth muscle cells; actives raise or lower the signal;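 further: LDLR protein level on the cell surface quantified by ELISA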
[12] = read-out: Monocyte Chemoattractant Protein-1 (MCP1), CCL2 (gene 6347); experiment: BSK_CASM3C_MCP1: BioMAP Diversity Plus: CASM3C Assay for Monocyte Chemoattractant Protein-1 (MCP1) Biomarker Activity (AID 2283046); settings: primary human coronary artery smooth muscle cells; actives raise or lower the signal;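 further: MCP-1 level quantified by ELISA 24 h after dosing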
[13] = BSK_CASM3C_Proliferation: Cell Proliferation Assessment in the BioMAP Diversity Plus: CASM3C Assay (AID 2283047); settings: primary human coronary artery smooth muscle cells;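 further: sulforhodamine B total protein stain as relative cell number at 560 nm; sub-confluent cells exposed 48 h before staining; fitted both ways against DMSO so gain or loss of cell number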
[14] = read-out: Monokine induced gamma interferon (MIG), CXCL9 (gene 4283); experiment: BSK_CASM3C_MIG: BioMAP Diversity Plus: CASM3C Assay for Monokine induced gamma interferon (MIG) Biomarker Activity (AID 2283048); settings: primary human coronary artery smooth muscle cells; actives raise or lower the signal;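 further: MIG protein level measured by ELISA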
[15] = read-out: serum amyloid A (SAA), SAA1 (gene 6288); experiment: BSK_CASM3C_SAA: BioMAP Diversity Plus: CASM3C Assay for serum amyloid A (SAA) Biomarker Activity (AID 2283049); settings: primary human coronary artery smooth muscle cells; actives raise or lower the signal;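 further: SAA protein level quantified by ELISA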
[16] = BSK_CASM3C_SRB: Viability Assessment in the BioMAP Diversity Plus: CASM3C Assay (AID 2283050); settings: primary human coronary artery smooth muscle cells
[17] = read-out: Thrombomodulin, THBD (gene 7056); experiment: BSK_CASM3C_Thrombomodulin: BioMAP Diversity Plus: CASM3C Assay for Thrombomodulin Biomarker Activity (AID 2283051); settings: primary human coronary artery smooth muscle cells; actives raise or lower the signal;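 further: thrombomodulin protein level measured by ELISA 24 h after dosing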
[18] = read-out: Tissue Factor, F3 (gene 2152); experiment: BSK_CASM3C_TissueFactor: BioMAP Diversity Plus: CASM3C Assay for Tissue Factor Biomarker Activity (AID 2283052); settings: primary human coronary artery smooth muscle cells; actives raise or lower the signal;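 further: cell surface tissue factor protein level read by ELISA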
[19] = read-out: Urokinase-type plasminogen activator receptor (uPAR), PLAUR (gene 5329); experiment: BSK_CASM3C_uPAR: BioMAP Diversity Plus: CASM3C Assay for Urokinase-type plasminogen activator receptor (uPAR) Biomarker Activity (AID 2283054); settings: primary human coronary artery smooth muscle cells; actives raise or lower the signal;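 further: cell-surface uPAR protein level quantified by ELISA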
[20] = read-out: Interferon-gamma inducible Protein 10 (IP10), CXCL10 (gene 3627); experiment: BSK_hDFCGF_IP10: BioMAP Diversity Plus: hDFCGF Assay for Interferon-gamma inducible Protein 10 (IP10) Biomarker Activity (AID 2283053); settings: primary human foreskin fibroblasts; actives raise or lower the signal
In short: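 ELISA quantification of IP-10 after a 24 h chemical exposure of human dermal foreskin fibroblast primary cultures. Both increases and decreases versus DMSO fitted.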

Measured: AC50

O=S(=O)(c1ccc(Cl)cc1)c1cc(Cl)c(Cl)cc1Cl
inactive: [1] | [2] | [3] | [4] | [5] | [6] | [7] | [8] | [9] | [10] | [11] | [12] | [13] | [14] | [15] | [16] | [18]
active: [17] 8.36 µM | [19] 20 µM

Oc1cccc(-c2ccccc2)c1
inactive: [1] | [2] | [3] | [4] | [5] | [6] | [7] | [8] | [9] | [10] | [11] | [14] | [15] | [17] | [19]
active: [12] 20 µM | [13] 34.4 µM | [16] 28.7 µM | [18] 20 µM

CCCCCCCCCCCCc1cccc(S(=O)(=O)O)c1
inactive: [6] | [8] | [9] | [10] | [11] | [12] | [13] | [14] | [15] | [16] | [17] | [18] | [19]
active: [1] 30.1 µM | [2] 5.79 µM | [3] 23.7 µM | [4] 28.4 µM | [5] 29.1 µM | [7] 3.92 µM

OC(Cc1ccccc1Cl)(Cn1[nH]cnc1=S)C1(Cl)CC1 (centres undefined)
inactive: [6] | [8] | [10] | [12] | [13] | [14] | [17]
active: [1] 31.1 µM | [2] 8.86 µM | [3] 6.3 µM | [4] 20 µM | [5] 12.6 µM | [7] 20 µM | [9] 26.7 µM | [11] 3.97 µM | [15] 5.29 µM | [16] 31.4 µM | [18] 15.3 µM | [19] 32.5 µM

Oc1ccc(Cc2ccc(O)cc2)cc1
inactive: [1] | [2] | [3] | [4] | [5] | [6] | [7] | [8] | [9] | [10] | [11] | [12] | [13] | [14] | [15] | [16] | [17] | [18] | [19]

Clc1cccc(Cl)c1
inactive: [1] | [2] | [3] | [4] | [5] | [6] | [7] | [8] | [9] | [10] | [11] | [12] | [13] | [14] | [15] | [16] | [17] | [18] | [19]

Cc1cc(Cl)ccc1N
inactive: [1] | [2] | [4] | [5] | [6] | [7] | [8] | [9] | [10] | [11] | [12] | [13] | [14] | [15] | [16] | [17] | [18] | [19]
active: [3] 3.97 µM

COCC(=O)N(c1c(C)cccc1C)[C@H](C)C(=O)OC
inactive: [1] | [2] | [3] | [4] | [5] | [6] | [7] | [8] | [9] | [10] | [11] | [12] | [13] | [14] | [15] | [16] | [17] | [18] | [19]

Cc1c([N+](=O)[O-])c(C)c([N+](=O)[O-])c(C(C)(C)C)c1[N+](=O)[O-]
inactive: [1] | [2] | [3] | [4] | [5] | [6] | [7] | [8] | [9] | [10] | [11] | [12] | [13] | [14] | [15] | [16] | [17] | [18] | [19]

Oc1cc(Cl)c(Cl)cc1Cl
inactive: [1] | [2] | [5] | [6] | [8] | [9] | [10] | [11] | [12] | [14] | [15] | [16] | [18] | [19]
active: [4] 26.2 µM | [7] 12.9 µM | [13] 30.8 µM | [20] 20 µM

Cc1cc(C)cc(C)c1
inactive: [1] | [2] | [3] | [4] | [5] | [6] | [7] | [8] | [9] | [10] | [11] | [12] | [13] | [14] | [15] | [16] | [17] | [18] | [19]

CC(C=O)Cc1ccc2c(c1)OCO2 (centres undefined)
inactive: [1] | [2] | [3] | [4] | [5] | [6] | [7] | [8] | [9] | [10] | [11] | [12] | [13] | [14] | [15] | [16] | [17] | [18] | [19]

CCOP(=S)(OCC)SCS(=O)(=O)C(C)(C)C
inactive: [1] | [2] | [3] | [4] | [5] | [6] | [7] | [8] | [9] | [10] | [11] | [12] | [13] | [14] | [15] | [16] | [17] | [18] | [19]

O=C1C=CC(=O)c2ccccc21
active: [1] 6.51 µM | [2] 2.26 µM | [3] 3.25 µM | [4] 4.36 µM | [5] 4.59 µM | [6] 9.25 µM | [7] 3.27 µM | [8] 20 µM | [9] 2.45 µM | [10] 5.16 µM | [11] 10.8 µM | [12] 8.9 µM | [13] 0.474 µM | [14] 30.1 µM | [15] 3.37 µM | [16] 8.33 µM | [17] 34.1 µM | [18] 6.75 µM | [19] 4.99 µM

Oc1c(Cl)cc(Cl)cc1Cl
inactive: [1] | [2] | [3] | [4] | [5] | [6] | [7] | [8] | [9] | [10] | [11] | [12] | [13] | [14] | [15] | [16] | [17] | [18] | [19]
